Experimental data taken from ChEMBL document CHEMBL3988442, “University of Dundee, Small-Polar-MMV Screening Library” (2021).
For some assays here: Entries with a potency or affinity are not part of this list.

What was measured:
Design in all cases: scale not given: direction of the effect not stated beside the values
[1] = target: Protein translocase subunit SecA (Escherichia coli (strain K12)) (UniProt P10408); assay: Assay to Identify E. coli SecA ATPase Inhibitors; type: functional; details: 30 µM
[2] = target: T1, Ubiquitin-activating enzyme e1, putative (Leishmania donovani (strain BPK282A1)) (UniProt E9BSI1); assay: Leishmania donovani Ubiquitin Activating Enzyme (LdE1); type: functional; details: 30 µM
T1 sequence (whole entry): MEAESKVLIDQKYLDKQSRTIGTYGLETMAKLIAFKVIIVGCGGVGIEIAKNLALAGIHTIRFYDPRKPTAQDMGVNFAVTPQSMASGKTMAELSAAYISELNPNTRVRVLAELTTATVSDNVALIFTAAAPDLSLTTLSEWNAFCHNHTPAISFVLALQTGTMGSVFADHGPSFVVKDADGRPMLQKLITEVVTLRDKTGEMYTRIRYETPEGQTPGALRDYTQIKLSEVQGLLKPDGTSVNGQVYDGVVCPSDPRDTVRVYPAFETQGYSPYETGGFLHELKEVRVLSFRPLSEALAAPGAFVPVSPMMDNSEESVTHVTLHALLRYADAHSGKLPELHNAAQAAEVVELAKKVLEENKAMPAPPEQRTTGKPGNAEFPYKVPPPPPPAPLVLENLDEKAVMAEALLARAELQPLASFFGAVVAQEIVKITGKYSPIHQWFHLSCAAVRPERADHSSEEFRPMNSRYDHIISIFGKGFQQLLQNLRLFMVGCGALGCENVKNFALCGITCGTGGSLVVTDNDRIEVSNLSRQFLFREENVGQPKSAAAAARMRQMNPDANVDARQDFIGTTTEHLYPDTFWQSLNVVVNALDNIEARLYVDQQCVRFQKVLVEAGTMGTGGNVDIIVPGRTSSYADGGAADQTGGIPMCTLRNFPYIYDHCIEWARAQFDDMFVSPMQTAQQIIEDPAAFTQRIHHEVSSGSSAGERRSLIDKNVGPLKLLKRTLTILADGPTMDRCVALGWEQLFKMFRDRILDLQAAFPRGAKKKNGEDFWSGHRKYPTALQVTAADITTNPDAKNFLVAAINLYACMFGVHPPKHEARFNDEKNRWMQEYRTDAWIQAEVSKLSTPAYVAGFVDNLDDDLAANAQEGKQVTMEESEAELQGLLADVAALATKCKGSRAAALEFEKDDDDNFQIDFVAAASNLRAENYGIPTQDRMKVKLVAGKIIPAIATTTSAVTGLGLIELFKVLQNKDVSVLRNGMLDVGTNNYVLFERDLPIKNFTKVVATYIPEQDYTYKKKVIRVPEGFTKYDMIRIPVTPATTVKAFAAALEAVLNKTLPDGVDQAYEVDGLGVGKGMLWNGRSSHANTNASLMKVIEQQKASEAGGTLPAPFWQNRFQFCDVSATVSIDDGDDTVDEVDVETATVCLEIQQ

[3] = target: AMP-activated protein kinase, AMPK (Homo sapiens) (UniProt P54646+O43741+P54619+Q9UGJ0+Q9Y478+Q13131+Q9UGI9); assay: AMP-dependent Kinase enzyme assay. An in vitro enzyme assay that detects ADP turnover that is directly proportional to AMPK activity. This uses naive AMPK that is activated during the assay with MK-8722; type: functional; details: 30 µM
[4] = target: Sialic acid-binding Ig-like lectin 9 (Homo sapiens) (UniProt Q9Y336); assay: Hs-Siglec9 ALPHAscreen SOP 20170721; details: 10 µM
[5] = tested on: Trypanosoma cruzi; assay: Trypanosoma cruzi phosphomannomutase and mannose-1-phosphate guanylyltransferase assay; type: functional; details: 10 µM
[6] = target: T2, Arginase-2, mitochondrial (Homo sapiens) (UniProt P78540); assay: in vitro enzyme assay to detect the production of urea directly proportional to the activity of Arginase II; type: functional; details: 33.3 µM; note: in the data most compounds retested in dose-response had high values
T2 sequence (whole entry): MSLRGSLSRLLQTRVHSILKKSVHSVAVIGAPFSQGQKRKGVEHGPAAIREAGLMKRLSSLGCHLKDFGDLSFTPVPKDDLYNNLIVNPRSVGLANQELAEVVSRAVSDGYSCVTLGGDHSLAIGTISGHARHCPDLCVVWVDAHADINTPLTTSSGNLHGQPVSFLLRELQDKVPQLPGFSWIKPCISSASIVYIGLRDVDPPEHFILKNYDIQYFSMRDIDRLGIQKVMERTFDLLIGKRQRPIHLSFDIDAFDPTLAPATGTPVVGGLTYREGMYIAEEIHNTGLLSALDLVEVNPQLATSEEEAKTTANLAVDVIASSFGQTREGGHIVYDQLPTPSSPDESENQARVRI

[7] = target: T3, Proteasome subunit beta (Trypanosoma cruzi) (UniProt O96673); assay: Trypanosoma cruzi proteasome chymotrypsin-like activity (TcProtChymo) assay.; note: in the data most compounds retested in dose-response had high values; type: functional; details: 9.37 µM
T3 sequence (whole entry): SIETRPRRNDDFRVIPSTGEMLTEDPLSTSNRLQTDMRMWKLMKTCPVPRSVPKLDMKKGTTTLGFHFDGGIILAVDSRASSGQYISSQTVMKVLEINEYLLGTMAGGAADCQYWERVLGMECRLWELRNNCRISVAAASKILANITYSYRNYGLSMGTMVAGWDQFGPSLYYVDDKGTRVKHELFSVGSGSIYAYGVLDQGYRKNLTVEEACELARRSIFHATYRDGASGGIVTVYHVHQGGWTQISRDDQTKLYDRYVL

[8] = organism: Homo sapiens; assay: To identify inhibition of the IFN signalling (Jak-Stat) pathway via expression of an eGFP reporter gene under the control of an IFN-stimulated response element (ISRE) containing MxA promoter.; type: functional; details: 30 µM
[9] = target: T4, Tyrosyl-tRNA synthetase, putative (Trypanosoma cruzi (strain CL Brener)) (UniProt Q4DSP6); assay: Trypanosoma cruzi tyrosyl tRNA synthetase (TcYRS) _High Tyrosine SOP; type: functional; details: 30 µM; note: in the data most compounds retested in dose-response had high values
T4 sequence (whole entry): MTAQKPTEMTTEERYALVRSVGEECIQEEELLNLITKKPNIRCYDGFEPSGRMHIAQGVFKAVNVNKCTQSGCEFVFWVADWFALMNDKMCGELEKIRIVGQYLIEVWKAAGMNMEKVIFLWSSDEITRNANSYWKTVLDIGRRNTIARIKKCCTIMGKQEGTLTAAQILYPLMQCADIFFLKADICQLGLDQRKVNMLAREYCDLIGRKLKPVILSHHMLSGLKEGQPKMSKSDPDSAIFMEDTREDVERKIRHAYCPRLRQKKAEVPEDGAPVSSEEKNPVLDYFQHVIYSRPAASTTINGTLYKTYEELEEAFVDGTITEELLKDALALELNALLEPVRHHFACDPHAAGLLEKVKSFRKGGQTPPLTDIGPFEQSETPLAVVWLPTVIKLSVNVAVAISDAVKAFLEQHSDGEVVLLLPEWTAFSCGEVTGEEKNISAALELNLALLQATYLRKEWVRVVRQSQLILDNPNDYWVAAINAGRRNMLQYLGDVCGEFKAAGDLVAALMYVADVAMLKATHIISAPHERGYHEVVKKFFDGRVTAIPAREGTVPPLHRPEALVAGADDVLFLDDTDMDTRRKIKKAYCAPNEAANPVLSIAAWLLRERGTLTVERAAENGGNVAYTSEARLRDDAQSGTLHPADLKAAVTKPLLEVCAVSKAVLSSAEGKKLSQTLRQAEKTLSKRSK

[10] = target: T4, Tyrosyl-tRNA synthetase, putative (Trypanosoma cruzi (strain CL Brener)); assay: Trypanosoma cruzi tyrosyl tRNA synthetase (TcYRS) SOP; type: functional; details: 30 µM
[11] = target: Chromo domain-containing protein 1 (Saccharomyces cerevisiae (strain ATCC 204508 / S288c) (Baker's yeast)) (UniProt P32657); assay: ScCHD-1 Enzyme Inhibition Assay; type: functional; details: 30 µM; note: in the data most compounds retested in dose-response had high values
Chromo domain-containing protein 1 (Saccharomyces cerevisiae (strain ATCC 204508 / S288c) (Baker's yeast)), sequence (P32657 whole entry, the tested form may be a part): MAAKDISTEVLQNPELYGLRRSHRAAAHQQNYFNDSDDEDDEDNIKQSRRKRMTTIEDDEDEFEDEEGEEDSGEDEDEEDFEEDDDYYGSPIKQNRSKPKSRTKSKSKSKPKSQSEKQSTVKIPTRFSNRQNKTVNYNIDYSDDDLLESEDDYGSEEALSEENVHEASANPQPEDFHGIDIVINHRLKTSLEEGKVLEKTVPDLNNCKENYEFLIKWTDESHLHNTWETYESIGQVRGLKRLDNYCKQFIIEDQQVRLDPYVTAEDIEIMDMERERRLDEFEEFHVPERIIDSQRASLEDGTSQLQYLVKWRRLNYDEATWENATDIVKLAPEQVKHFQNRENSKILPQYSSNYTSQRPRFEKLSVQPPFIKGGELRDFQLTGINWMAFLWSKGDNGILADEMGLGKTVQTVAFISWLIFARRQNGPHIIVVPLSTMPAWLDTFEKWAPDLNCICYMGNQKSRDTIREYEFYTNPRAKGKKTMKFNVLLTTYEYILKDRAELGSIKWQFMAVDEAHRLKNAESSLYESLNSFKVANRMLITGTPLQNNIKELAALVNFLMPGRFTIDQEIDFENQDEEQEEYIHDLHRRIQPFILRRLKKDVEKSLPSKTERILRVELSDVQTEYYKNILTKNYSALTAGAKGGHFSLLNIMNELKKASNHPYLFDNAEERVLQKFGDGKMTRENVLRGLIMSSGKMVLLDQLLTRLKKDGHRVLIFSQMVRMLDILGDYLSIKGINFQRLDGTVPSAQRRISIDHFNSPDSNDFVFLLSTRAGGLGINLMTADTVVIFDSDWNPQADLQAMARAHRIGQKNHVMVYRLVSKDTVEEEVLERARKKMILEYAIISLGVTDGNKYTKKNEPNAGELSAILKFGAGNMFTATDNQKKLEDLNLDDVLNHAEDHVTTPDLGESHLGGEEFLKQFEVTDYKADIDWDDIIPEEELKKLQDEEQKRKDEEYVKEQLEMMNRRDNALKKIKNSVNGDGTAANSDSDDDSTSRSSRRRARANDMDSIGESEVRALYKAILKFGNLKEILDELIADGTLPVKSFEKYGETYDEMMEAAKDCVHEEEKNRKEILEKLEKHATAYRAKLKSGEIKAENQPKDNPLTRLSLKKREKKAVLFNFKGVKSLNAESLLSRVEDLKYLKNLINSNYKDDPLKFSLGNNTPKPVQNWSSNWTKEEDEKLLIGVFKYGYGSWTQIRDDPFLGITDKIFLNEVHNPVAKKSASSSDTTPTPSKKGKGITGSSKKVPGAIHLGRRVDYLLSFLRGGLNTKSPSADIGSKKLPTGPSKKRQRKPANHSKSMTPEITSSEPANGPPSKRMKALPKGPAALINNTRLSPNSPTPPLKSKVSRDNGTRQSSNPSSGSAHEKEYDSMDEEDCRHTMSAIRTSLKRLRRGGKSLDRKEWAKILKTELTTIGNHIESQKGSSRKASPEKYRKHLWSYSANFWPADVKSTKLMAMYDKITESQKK

Sialic acid-binding Ig-like lectin 9 (Homo sapiens), sequence (Q9Y336 whole entry): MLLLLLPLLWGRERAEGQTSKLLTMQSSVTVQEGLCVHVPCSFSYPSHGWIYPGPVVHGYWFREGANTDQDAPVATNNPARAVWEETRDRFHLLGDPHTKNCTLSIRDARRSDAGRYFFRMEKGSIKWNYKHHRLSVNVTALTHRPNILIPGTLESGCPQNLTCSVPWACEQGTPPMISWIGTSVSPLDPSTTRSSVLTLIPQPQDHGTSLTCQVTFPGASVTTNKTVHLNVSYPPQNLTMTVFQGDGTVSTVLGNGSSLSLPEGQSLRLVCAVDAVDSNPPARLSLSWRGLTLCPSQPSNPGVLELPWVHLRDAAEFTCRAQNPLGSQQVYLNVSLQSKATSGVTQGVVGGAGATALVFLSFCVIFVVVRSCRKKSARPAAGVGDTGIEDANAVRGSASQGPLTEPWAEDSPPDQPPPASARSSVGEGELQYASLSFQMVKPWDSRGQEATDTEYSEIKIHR
Protein translocase subunit SecA (Escherichia coli (strain K12)), sequence (P10408 whole entry): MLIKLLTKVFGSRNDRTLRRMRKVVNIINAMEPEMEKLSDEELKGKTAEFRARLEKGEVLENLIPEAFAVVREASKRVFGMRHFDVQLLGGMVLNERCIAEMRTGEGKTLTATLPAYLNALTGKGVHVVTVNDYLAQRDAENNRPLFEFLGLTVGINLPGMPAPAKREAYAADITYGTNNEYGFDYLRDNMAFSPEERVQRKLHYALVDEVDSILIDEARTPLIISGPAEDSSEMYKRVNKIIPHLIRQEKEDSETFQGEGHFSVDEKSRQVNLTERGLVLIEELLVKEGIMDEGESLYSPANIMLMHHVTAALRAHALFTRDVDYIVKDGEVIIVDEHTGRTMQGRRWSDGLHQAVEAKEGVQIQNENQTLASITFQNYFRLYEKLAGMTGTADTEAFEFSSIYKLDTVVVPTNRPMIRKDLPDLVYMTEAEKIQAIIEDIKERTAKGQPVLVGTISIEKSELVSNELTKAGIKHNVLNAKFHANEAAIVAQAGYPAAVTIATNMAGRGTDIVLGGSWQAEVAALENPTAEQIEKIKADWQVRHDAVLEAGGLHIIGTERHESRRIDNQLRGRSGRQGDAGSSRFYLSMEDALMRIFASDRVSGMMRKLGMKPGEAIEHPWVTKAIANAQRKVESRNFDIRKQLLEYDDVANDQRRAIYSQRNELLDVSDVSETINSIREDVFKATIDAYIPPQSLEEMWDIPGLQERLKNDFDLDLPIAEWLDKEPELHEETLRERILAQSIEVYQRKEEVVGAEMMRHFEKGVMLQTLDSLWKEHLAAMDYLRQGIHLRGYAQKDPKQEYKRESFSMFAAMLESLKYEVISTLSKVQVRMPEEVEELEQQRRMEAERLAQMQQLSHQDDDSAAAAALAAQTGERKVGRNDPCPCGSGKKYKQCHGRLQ

Compound	Percent Effect [1] [%]	Percent Effect [2] [%]	Percent Effect [3] [%]	Percent Effect [4] [%]	Percent Effect [5] [%]	Percent Effect [6] [%]	Percent Effect [7] [%]	Percent Effect [8] [%]	Percent Effect [9] [%]	Percent Effect [10] [%]	Percent Effect [11] [%]
CC(C)c1ncc(CN2C[C@@H](CN3CCC(CO)CC3)[C@@H](CO)C2)cn1	-3.44	8	-6.42	4.65	3.02	1.56	19.7	10.9	3.83	11.1	-4.15
O=C1NCCN1C1CCN(Cc2nc(-c3ccoc3)no2)CC1	-1.17	5.2	2.43	5.09	3.56	-2.85	4.56	-2.53	0.971	12.2	-2.45
COCC(=O)NCc1cc(=O)n2c(n1)CN(CC1CCOC1)CCC2 (stereo unspecified)	0.158	13.5	2.63	-10.2	0.0978	-2.23	8.12	8.83	-1.08	12.8	-2.53
CCCc1cc(=O)[nH]c2nnc(SCC(=O)NCc3ccc(C)cc3)n12	-0.143	13.7	-0.135	6.56	3.33	13.6	20.2	16.9	6.45	17.5	-7.5
CC(C)Cc1noc(CN2CCCC(Cn3cncn3)C2)n1 (stereo unspecified)	-4.29	16.2	-4.96	16.6	3.25	2.03	7	13.5	11.9	28.1	-7.85
CN(c1ccncn1)C1CC2(CCN(C(=O)c3cccs3)C2)C1 (stereo unspecified)	-5.11	1.35	1.54	8.09	2.96	-2.09	1.09	11.6	-6.45	-6.49	-17.8
O=C(NCCn1ccnc1)c1ccn(-c2cccc(F)c2)n1	-6.24	15.8	-0.288	-5.43	-11.1	-0.719	2.28	-0.954	0.493	3.7	-2.98
COc1ccnc(N2CCN(C(=O)NCc3ccc(C)s3)CC2)n1	-4.33	15.6	6.59	2.69	4.6	1.47	5.42	-2.65	5.71	18.8	-0.255
CC(=O)N1CCC(Oc2ccc(Cl)cn2)CC1	-1.02	5.48	-4.62	4.94	4.5	8.64	3.19	18.8	3.23	7.5	-4.92
CC(C)n1c(C2CCCN(CCS(C)(=O)=O)C2)nc2ccccc21 (stereo unspecified)	-2.02	8.11	1.95	-0.0156	0.586	13.8	7.69	-5.65	5.94	8.54	-2.93
Cc1nc(C)n(CC2CCCCN2CCS(C)(=O)=O)n1 (stereo unspecified)	-4.31	-2.7	0.489	0.818	-3.09	-3.33	11.7	8.2	-2.65	-4.88	-3.45
CCc1cnc(CNc2ccc(C(=O)N3CCCC(C)C3)cc2C)o1 (stereo unspecified)	-1.36	-5.2	6.76	-0.151	-0.936	-1.78	8.78	25.1	-0.971	0	-5.54
CNC(=O)c1ccc(OC2CCN(S(C)(=O)=O)CC2)c(Cl)c1	-2.46	4.17	-2.06	-2.97	0.68	2.65	14.7	24.7	6.32	10.3	-2.92
O=C(NCCCn1cncn1)NCC(c1ccco1)N1CCCCC1 (stereo unspecified)	1.3	10.4	2.22	-12.8	-5.39	5.26	17.2	12.4	4.76	18.8	-13.7
COCC1CC2(CCN(C(=O)c3cccn3C)CC2)CN1C(C)C (stereo unspecified)	-2.49	-13.5	4.17	-2.06	1.37	-1.67	0.761	-12.3	7.92	3.66	-4.39
Cc1noc(C)c1-c1cncc(C2CCCN2Cc2cncnc2)n1 (stereo unspecified)	-2.17	2.67	6.8	-2.83	-3.54	1.63	5.55	18.2	4.25	8.97	-6.34
